# From paper PMC11062922 (Nature Chemical Biology, 2023)
# Like-named read-outs stand apart in the source and are kept apart here.
# Assays:
# [1] = system: NUAK1; conditions: read-out: apparent Kd, n = 1
# [2] = system: PAK4; conditions: read-out: apparent Kd, n = 1
# [3] = compound concentrations:100 nM and 1000 nM (sheet 'Lestaurtinib' of Supplementary Table 1),run:Lestaurtinib_02496_R2,Plate:MR013
# [4] = compound concentrations:100 nM and 1000 nM (sheet 'Lestaurtinib' of Supplementary Table 1),run:Lestaurtinib_02566_R2,Plate:MR014
# [5] = compound concentrations:100 nM and 1000 nM (sheet 'Lestaurtinib' of Supplementary Table 1),run:Lestaurtinib_02566_R3,Plate:MR014
# [6] = compound concentrations:100 nM and 1000 nM (sheet 'Lestaurtinib' of Supplementary Table 1),run:Lestaurtinib_02572_R2,Plate:MR015
# [7] = compound concentrations:100 nM and 1000 nM (sheet 'Lestaurtinib' of Supplementary Table 1),run:Lestaurtinib_02584_R2,Plate:MR017
# [8] = compound concentrations:100 nM and 1000 nM (sheet 'Lestaurtinib' of Supplementary Table 1),run:Lestaurtinib_02601_R1,Plate:MR018
# [9] = compound concentrations:100 nM and 1000 nM (sheet 'Lestaurtinib' of Supplementary Table 1),run:Lestaurtinib_02606_R1,Plate:MR019
# [10] = compound concentrations:100 nM and 1000 nM (sheet 'Lestaurtinib' of Supplementary Table 1),run:Lestaurtinib_02606_R3,Plate:MR019
# [11] = compound concentrations:100 nM and 1000 nM (sheet 'Lestaurtinib' of Supplementary Table 1),run:Lestaurtinib_02624_R2,Plate:MR020
# [12] = compound concentrations:100 nM and 1000 nM (sheet 'Lestaurtinib' of Supplementary Table 1),run:Lestaurtinib_02724_R1,Plate:MR021
# [13] = compound concentrations:100 nM and 1000 nM (sheet 'Lestaurtinib' of Supplementary Table 1),run:Lestaurtinib_02741_R1,Plate:MR023
# [14] = compound concentrations:100 nM and 1000 nM (sheet 'Lestaurtinib' of Supplementary Table 1),run:Lestaurtinib_02741_R3,Plate:MR023
# [15] = compound concentrations:100 nM and 1000 nM (sheet 'Lestaurtinib' of Supplementary Table 1),run:Lestaurtinib_02748_R1,Plate:MR024
# [16] = compound concentrations:100 nM and 1000 nM (sheet 'Lestaurtinib' of Supplementary Table 1),run:Lestaurtinib_02765_R1,Plate:MR026
# [17] = compound concentrations:100 nM and 1000 nM (sheet 'Lestaurtinib' of Supplementary Table 1),run:Lestaurtinib_02765_R3,Plate:MR026
# [18] = compound concentrations:100 nM and 1000 nM (sheet 'Lestaurtinib' of Supplementary Table 1),run:Lestaurtinib_02766_R1,Plate:MR027
substance,measurement,setting,value
Lestaurtinib,potency estimated from few doses,[1]; [3],81.1 nM
same,potency estimated from few doses,[1]; [4],73 nM
same,potency estimated from few doses,[1]; [5],85.3 nM
same,potency estimated from few doses,[1]; [6],17.9 nM
same,potency estimated from few doses,"[1]; compound concentrations:100 nM and 1000 nM (sheet 'Lestaurtinib' of Supplementary Table 1),run:Lestaurtinib_02572_R3,Plate:MR015",42.5 nM
same,potency estimated from few doses,"[1]; compound concentrations:100 nM and 1000 nM (sheet 'Lestaurtinib' of Supplementary Table 1),run:Lestaurtinib_02577_R2,Plate:MR016",113 nM
same,potency estimated from few doses,"[1]; compound concentrations:100 nM and 1000 nM (sheet 'Lestaurtinib' of Supplementary Table 1),run:Lestaurtinib_02577_R3,Plate:MR016",73.6 nM
same,potency estimated from few doses,"[1]; compound concentrations:100 nM and 1000 nM (sheet 'Lestaurtinib' of Supplementary Table 1),run:Lestaurtinib_02584_R1,Plate:MR017",89.4 nM
same,potency estimated from few doses,[1]; [7],66.9 nM
same,potency estimated from few doses,"[1]; compound concentrations:100 nM and 1000 nM (sheet 'Lestaurtinib' of Supplementary Table 1),run:Lestaurtinib_02584_R3,Plate:MR017",134 nM
same,potency estimated from few doses,[1]; [8],142 nM
same,potency estimated from few doses,[1]; [9],39.7 nM
same,potency estimated from few doses,"[1]; compound concentrations:100 nM and 1000 nM (sheet 'Lestaurtinib' of Supplementary Table 1),run:Lestaurtinib_02606_R2,Plate:MR019",58 nM
same,potency estimated from few doses,[1]; [10],92 nM
same,potency estimated from few doses,[1]; [11],82.2 nM
same,potency estimated from few doses,"[1]; compound concentrations:100 nM and 1000 nM (sheet 'Lestaurtinib' of Supplementary Table 1),run:Lestaurtinib_02624_R3,Plate:MR020",96.7 nM
same,potency estimated from few doses,[1]; [12],59.7 nM
same,potency estimated from few doses,[1]; [13],165 nM
same,potency estimated from few doses,[1]; [14],43.7 nM
same,potency estimated from few doses,[1]; [15],52.3 nM
same,potency estimated from few doses,"[1]; compound concentrations:100 nM and 1000 nM (sheet 'Lestaurtinib' of Supplementary Table 1),run:Lestaurtinib_02748_R2,Plate:MR024",40.2 nM
same,potency estimated from few doses,"[1]; compound concentrations:100 nM and 1000 nM (sheet 'Lestaurtinib' of Supplementary Table 1),run:Lestaurtinib_02752_R1,Plate:MR025",56.1 nM
same,potency estimated from few doses,"[1]; compound concentrations:100 nM and 1000 nM (sheet 'Lestaurtinib' of Supplementary Table 1),run:Lestaurtinib_02752_R3,Plate:MR025",64.1 nM
same,potency estimated from few doses,[1]; [16],74.4 nM
same,potency estimated from few doses,[1]; [17],64.4 nM
same,potency estimated from few doses,[1]; [18],97.5 nM
same,potency estimated from few doses,"[1]; compound concentrations:100 nM and 1000 nM (sheet 'Lestaurtinib' of Supplementary Table 1),run:Lestaurtinib_02766_R3,Plate:MR027",92.8 nM
same,potency estimated from few doses,"[1]; compound concentrations:100 nM and 1000 nM (sheet 'Lestaurtinib' of Supplementary Table 1),run:Lestaurtinib_02768_R2,Plate:MR028",41.7 nM
same,potency estimated from few doses,"[1]; compound concentrations:100 nM and 1000 nM (sheet 'Lestaurtinib' of Supplementary Table 1),run:Lestaurtinib_02768_R3,Plate:MR028",48.7 nM
same,potency estimated from few doses,"[1]; compound concentrations:100 nM and 1000 nM (sheet 'Lestaurtinib' of Supplementary Table 1),run:Lestaurtinib_02795_R1,Plate:MR022",62.8 nM
same,potency estimated from few doses,"[1]; compound concentrations:100 nM and 1000 nM (sheet 'Lestaurtinib' of Supplementary Table 1),run:Lestaurtinib_02795_R2,Plate:MR022",38.6 nM
same,potency estimated from few doses,"[1]; compound concentrations:100 nM and 1000 nM (sheet 'Lestaurtinib' of Supplementary Table 1),run:Lestaurtinib_02795_R3,Plate:MR022",165 nM
same,potency estimated from few doses,"[1]; compound concentrations:100 nM and 1000 nM (sheet 'Lestaurtinib' of Supplementary Table 1),run:Lestaurtinib_02802_R1,Plate:MR029",72.2 nM
same,potency estimated from few doses,"[1]; compound concentrations:100 nM and 1000 nM (sheet 'Lestaurtinib' of Supplementary Table 1),run:Lestaurtinib_02802_R3,Plate:MR029",44.9 nM
same,potency estimated from few doses,"[1]; compound concentrations:100 nM and 1000 nM (sheet 'Lestaurtinib' of Supplementary Table 1),run:Lestaurtinib_02896_R1,Plate:MR030",52.5 nM
same,potency estimated from few doses,"[1]; compound concentrations:100 nM and 1000 nM (sheet 'Lestaurtinib' of Supplementary Table 1),run:Lestaurtinib_02896_R3,Plate:MR030",55.1 nM
same,potency estimated from few doses,"[1]; compound concentrations:100 nM and 1000 nM (sheet 'Lestaurtinib' of Supplementary Table 1),run:Lestaurtinib_03172_R2,Plate:MR031",66.5 nM
same,potency estimated from few doses,"[1]; compound concentrations:100 nM and 1000 nM (sheet 'Lestaurtinib' of Supplementary Table 1),run:Lestaurtinib_03172_R3,Plate:MR031",62.7 nM
same,potency estimated from few doses,"[1]; compound concentrations:100 nM and 1000 nM (sheet 'Lestaurtinib' of Supplementary Table 1),run:Lestaurtinib_03252_R1,Plate:MR032",51.7 nM
same,potency estimated from few doses,"[2]; compound concentrations:100 nM and 1000 nM (sheet 'Lestaurtinib' of Supplementary Table 1),run:Lestaurtinib_02339_R1,Plate:MR001",32.7 nM
same,potency estimated from few doses,"[2]; compound concentrations:100 nM and 1000 nM (sheet 'Lestaurtinib' of Supplementary Table 1),run:Lestaurtinib_02339_R2,Plate:MR001",36.1 nM
same,potency estimated from few doses,"[2]; compound concentrations:100 nM and 1000 nM (sheet 'Lestaurtinib' of Supplementary Table 1),run:Lestaurtinib_02364_R1,Plate:MR002",32 nM
same,potency estimated from few doses,"[2]; compound concentrations:100 nM and 1000 nM (sheet 'Lestaurtinib' of Supplementary Table 1),run:Lestaurtinib_02364_R2,Plate:MR002",32.9 nM
same,potency estimated from few doses,"[2]; compound concentrations:100 nM and 1000 nM (sheet 'Lestaurtinib' of Supplementary Table 1),run:Lestaurtinib_02364_R3,Plate:MR002",35.1 nM
same,potency estimated from few doses,"[2]; compound concentrations:100 nM and 1000 nM (sheet 'Lestaurtinib' of Supplementary Table 1),run:Lestaurtinib_02367_R1,Plate:MR003",29.7 nM
same,potency estimated from few doses,"[2]; compound concentrations:100 nM and 1000 nM (sheet 'Lestaurtinib' of Supplementary Table 1),run:Lestaurtinib_02367_R2,Plate:MR003",33.6 nM
same,potency estimated from few doses,"[2]; compound concentrations:100 nM and 1000 nM (sheet 'Lestaurtinib' of Supplementary Table 1),run:Lestaurtinib_02367_R3,Plate:MR003",35.8 nM
same,potency estimated from few doses,"[2]; compound concentrations:100 nM and 1000 nM (sheet 'Lestaurtinib' of Supplementary Table 1),run:Lestaurtinib_02381_R1,Plate:MR004",31 nM
same,potency estimated from few doses,"[2]; compound concentrations:100 nM and 1000 nM (sheet 'Lestaurtinib' of Supplementary Table 1),run:Lestaurtinib_02381_R3,Plate:MR004",30 nM
same,potency estimated from few doses,"[2]; compound concentrations:100 nM and 1000 nM (sheet 'Lestaurtinib' of Supplementary Table 1),run:Lestaurtinib_02407_R2,Plate:MR005",28.6 nM
same,potency estimated from few doses,"[2]; compound concentrations:100 nM and 1000 nM (sheet 'Lestaurtinib' of Supplementary Table 1),run:Lestaurtinib_02407_R3,Plate:MR005",34.5 nM
same,potency estimated from few doses,"[2]; compound concentrations:100 nM and 1000 nM (sheet 'Lestaurtinib' of Supplementary Table 1),run:Lestaurtinib_02422_R1,Plate:MR006",44.2 nM
same,potency estimated from few doses,"[2]; compound concentrations:100 nM and 1000 nM (sheet 'Lestaurtinib' of Supplementary Table 1),run:Lestaurtinib_02422_R2,Plate:MR006",20.2 nM
same,potency estimated from few doses,"[2]; compound concentrations:100 nM and 1000 nM (sheet 'Lestaurtinib' of Supplementary Table 1),run:Lestaurtinib_02438_R2,Plate:MR008",30.6 nM
same,potency estimated from few doses,"[2]; compound concentrations:100 nM and 1000 nM (sheet 'Lestaurtinib' of Supplementary Table 1),run:Lestaurtinib_02443_R2,Plate:MR009",31.9 nM
same,potency estimated from few doses,"[2]; compound concentrations:100 nM and 1000 nM (sheet 'Lestaurtinib' of Supplementary Table 1),run:Lestaurtinib_02443_R3,Plate:MR009",33.2 nM
same,potency estimated from few doses,"[2]; compound concentrations:100 nM and 1000 nM (sheet 'Lestaurtinib' of Supplementary Table 1),run:Lestaurtinib_02482_R2,Plate:MR011",36.2 nM
same,potency estimated from few doses,"[2]; compound concentrations:100 nM and 1000 nM (sheet 'Lestaurtinib' of Supplementary Table 1),run:Lestaurtinib_02487_R2,Plate:MR012",38.6 nM
same,potency estimated from few doses,"[2]; compound concentrations:100 nM and 1000 nM (sheet 'Lestaurtinib' of Supplementary Table 1),run:Lestaurtinib_02487_R3,Plate:MR012",39.1 nM
same,potency estimated from few doses,"[2]; compound concentrations:100 nM and 1000 nM (sheet 'Lestaurtinib' of Supplementary Table 1),run:Lestaurtinib_02496_R1,Plate:MR013",33 nM
same,potency estimated from few doses,[2]; [3],30.6 nM
same,potency estimated from few doses,"[2]; compound concentrations:100 nM and 1000 nM (sheet 'Lestaurtinib' of Supplementary Table 1),run:Lestaurtinib_02496_R3,Plate:MR013",35.4 nM
same,potency estimated from few doses,"[2]; compound concentrations:100 nM and 1000 nM (sheet 'Lestaurtinib' of Supplementary Table 1),run:Lestaurtinib_02566_R1,Plate:MR014",27.9 nM
same,potency estimated from few doses,[2]; [4],31 nM
same,potency estimated from few doses,[2]; [5],38.2 nM
same,potency estimated from few doses,"[2]; compound concentrations:100 nM and 1000 nM (sheet 'Lestaurtinib' of Supplementary Table 1),run:Lestaurtinib_02572_R1,Plate:MR015",26.1 nM
same,potency estimated from few doses,[2]; [6],37.9 nM
same,potency estimated from few doses,[2]; [7],27.4 nM
same,potency estimated from few doses,[2]; [8],32.9 nM
same,potency estimated from few doses,"[2]; compound concentrations:100 nM and 1000 nM (sheet 'Lestaurtinib' of Supplementary Table 1),run:Lestaurtinib_02601_R2,Plate:MR018",36.5 nM
same,potency estimated from few doses,"[2]; compound concentrations:100 nM and 1000 nM (sheet 'Lestaurtinib' of Supplementary Table 1),run:Lestaurtinib_02601_R3,Plate:MR018",32.3 nM
same,potency estimated from few doses,[2]; [9],35.4 nM
same,potency estimated from few doses,[2]; [10],35.6 nM
same,potency estimated from few doses,"[2]; compound concentrations:100 nM and 1000 nM (sheet 'Lestaurtinib' of Supplementary Table 1),run:Lestaurtinib_02624_R1,Plate:MR020",26.1 nM
same,potency estimated from few doses,[2]; [11],31 nM
same,potency estimated from few doses,[2]; [12],32.9 nM
same,potency estimated from few doses,"[2]; compound concentrations:100 nM and 1000 nM (sheet 'Lestaurtinib' of Supplementary Table 1),run:Lestaurtinib_02724_R3,Plate:MR021",33 nM
same,potency estimated from few doses,[2]; [13],38.6 nM
same,potency estimated from few doses,"[2]; compound concentrations:100 nM and 1000 nM (sheet 'Lestaurtinib' of Supplementary Table 1),run:Lestaurtinib_02741_R2,Plate:MR023",39.4 nM
same,potency estimated from few doses,[2]; [14],35.6 nM
same,potency estimated from few doses,[2]; [15],30.4 nM
same,potency estimated from few doses,[2]; [16],29.8 nM
same,potency estimated from few doses,"[2]; compound concentrations:100 nM and 1000 nM (sheet 'Lestaurtinib' of Supplementary Table 1),run:Lestaurtinib_02765_R2,Plate:MR026",36.5 nM
same,potency estimated from few doses,[2]; [17],36.5 nM
same,potency estimated from few doses,[2]; [18],27.8 nM
